The record followed here is PMC4552634, “A New Set of Chemical Starting Points with Plasmodium falciparum Transmission-Blocking Potential for Antimalarial Drug Discovery” (PLoS ONE, 2015).

Where two headings read alike, the source gives them in different places. About 3,200 (25%) of roughly 13,000 compounds showed an effect of 50% or more. The list shows a part of the results.

The test system of the experiment is P. falciparum stage V gametocytes. Also on record: BacTiter-Glo ATP luminescence viability of purified stage V gametocytes in 384-well plates, per cent inhibition versus DMSO. The settings on record: 48 h, 5 µM, inhibitor.

On to `N#Cc1ccnc(-c2ccc(CNC3CCN(CC4Cn5c(=O)ccc6ccc(F)c4c65)CC3)cc2)c1` (stereo not shown) [TCMDC-134408], for which the % Inhibition (commonly the relative decrease from the control value, in per cent) is -28.26%.
Same read-out and setting: the value for `C=CCn1c(Sc2ccc(C#N)c([N+](=O)[O-])c2)nnc1-c1cc(OC)cc(OC)c1` [TCMDC-135590] was 71.82%; that for `Cc1cc(N2CCN(CC3CCN(C)CC3)CC2)nc(Nc2ccc(Br)cc2)n1` [TCMDC-137016] was 54.5%.
Same read-out and setting: the value for `Cc1ccccc1C1CCN(C2CCC(NC(=O)/C=C/c3c[nH]c4ccccc34)CC2)CC1` (stereo not drawn) [TCMDC-134103] was -47.56%; that for `COc1ccc(CN2CCC(NCc3cccc(C(F)(F)F)c3)CC2)cc1` [TCMDC-141652] was 21.67%.
Consider `O=C(Nc1ccccc1C(F)(F)F)NC1CCC(CN2CCC(c3c[nH]c4ccccc34)CC2)CC1` (stereo not shown) [TCMDC-140177], for which, under “% Inhibition”, the “% Inhibition” value is -23.5%.
With `Cc1ccc(NC(=O)c2ccc3ncccc3c2)cc1OC1CCN(Cc2ccsc2)C1` (stereo not shown) [TCMDC-133949], the “% Inhibition” value is listed as -9.977%.
Still for that read-out and setting: as for `CS(=O)(=O)CCNCc1cccc(-c2ccc3c(Nc4ccc(Oc5cccnc5)cc4)ccnc3c2)c1` [TCMDC-138488], the figure is -52.67%.
With `Cn1nc(-c2ccc(S(=O)(=O)NC3CCC(CN4CCC(c5c[nH]c6ccccc56)CC4)CC3)s2)cc1C(F)(F)F` (stereo not shown) [TCMDC-140174], the “% Inhibition” value (% Inhibition) stood at 96.23%.
For the compound `COc1ccc(C[C@H](N)C(=O)N[C@H]2[C@@H](O)[C@H](n3cnc4c(N(C)C)ncnc43)O[C@@H]2CO)cc1` [TCMDC-123927], the “% Inhibition” value (% Inhibition) is 96.23%.
For `COc1ccc(C[C@H](N)C(=O)N[C@H]2[C@@H](O)[C@H](n3cnc4c(N(C)C)ncnc43)O[C@@H]2CO)cc1` [TCMDC-123493], under “% Inhibition”, the “% Inhibition” value stood at 123.8%.
Turning to `O=[N+]([O-])c1cc(/C=N/Nc2nc3nonc3nc2Nc2ccc(F)cc2)c(Cl)cc1Cl` [TCMDC-124221], the “% Inhibition” value is given as -26.03%.
Same read-out and setting: as for `CC(CNC(=O)c1cc2c(Cl)cc(Cl)cc2[nH]1)CNc1cc(=O)c2ccccc2[nH]1` (stereo not shown) [TCMDC-140624], the figure is -21.72%.
On the same count and under the same terms, as for `O=C(Nc1cc(F)cc(F)c1)NC1CCN(CCCCCNC(=O)C2CC2c2ccc(Cl)c(Cl)c2)CC1` (stereo not shown) [TCMDC-136252], the figure is 75.57%.
In the case of `CCOC(=O)c1[nH]c(-c2cccc(F)c2)nc1N` [TCMDC-131794], the “% Inhibition” value is on record as -46.62%.
With `Cn1cc(CN2CCCC(COC(c3ccccc3)c3ccccc3)C2)cn1` (stereo not drawn) [TCMDC-136042], the “% Inhibition” value is on record as 17.19%.
Turning to `COc1ccc(C2C(C(=O)Nc3ccc(C)c(F)c3)c3cc(OC)c(OC)cc3C(=O)N2C)cc1` (stereo not shown) [TCMDC-123594], the “% Inhibition” value came out at -36.5%.
Same read-out and setting: as for `CCC(CO)NCC(O)Cn1c2ccc(Br)cc2c2cc(Br)ccc21` (stereo not shown) [TCMDC-125710], the figure is 27.72%; as for `O=C(Nc1ccc(-c2csc(-c3nc4ccccc4[nH]3)c2)cc1)Nc1ccsc1` [TCMDC-133207], -12.45%.
On to `N#Cc1ccc(N2CCN(Cc3cccc(-c4ccc(-c5nc6cc(C(F)(F)F)ccc6[nH]5)cc4)c3)CC2)nc1.O=C(O)C(F)(F)F` [TCMDC-133112], for which the “% Inhibition” value is given as -19.5%.
On to `Cn1nc(-c2ccc(S(=O)(=O)NC3CCC(CN4CCC(c5c[nH]c6ccccc56)CC4)CC3)s2)cc1C(F)(F)F` (stereo not shown) [TCMDC-140166], for which the “% Inhibition” value (% Inhibition) was determined as 62.77%.
Same read-out and setting: the value for `O=C(Nc1ccccc1C(F)(F)F)NC1CCC(CN2CCC(c3c[nH]c4ccccc34)CC2)CC1` (stereo not shown) [TCMDC-140197] was 5.962%.
On to `NC1=Nc2ccc(Cl)cc2C1(O)c1ccccc1` (stereo not shown) [TCMDC-123492], for which the “% Inhibition” value was 3.06%.
On to `O=C(Nc1ccc2c(c1)CCC2)c1ccc(CN2CCCN(Cc3cccc(O)c3)CC2)cc1` [TCMDC-136388], for which the “% Inhibition” value was determined as -14.41%.
`CN(C)CCOc1cc(NC(=O)Nc2ccc(-c3ccncc3)c(Cl)c2)ccc1I` [TCMDC-139135]: the “% Inhibition” value came out at 19.45%.
Still for that read-out and setting: the value for `CC(C)c1ccc2c(c1)c(SC(C)(C)C)c(CC(C)(C)C#N)n2Cc1ccc(Cl)cc1` [TCMDC-131974] was -57.09%; that for `COc1cc(OC)c(NC(=O)C2c3ccccc3C(=O)N(C)C2c2cccs2)cc1Cl` (stereo not drawn) [TCMDC-125447] was 95.47%.
Same read-out and setting: as for `O=C(NCCN1CCOCC1)c1csc(C2CCCN(C(=O)c3ccc(O)c(-c4cc(Cl)cc(Cl)c4)c3)C2)n1` (stereo not shown) [TCMDC-140155], the figure is 11.07%; as for `CCOC(=O)NC1=NC(C)(C)N(OCCCOc2cc(Cl)c(Cl)cc2Cl)C(NC(=O)OCC)=N1` [TCMDC-131743], 1.787%; as for `COc1ccc2c(c1)CCN(CCN1CCC(CNC(=O)c3ccc(-c4ccc(C#N)cc4)cc3)CC1)C2` [TCMDC-138881], -33.61%.
Same read-out and setting: as for `Cc1cccc2[nH]c(-c3ccc(-c4cccc(CN5CCCC5CN)c4)cc3)nc12` (stereo not shown) [TCMDC-132993], the figure is 21.61%; as for `CCn1c(Sc2ccc(C#N)c([N+](=O)[O-])c2)nnc1-c1cc(OC)cc(OC)c1` [TCMDC-135587], 21.42%; as for `COc1ccc(NC(=O)Nc2ccc(C)c(-c3ccc(C(=O)NCCN4CCCC4)cc3)c2)cc1` [TCMDC-134196], -27.29%.
Regarding `CC(C)N(Cc1ccc(-c2ccc(C(F)(F)F)cc2)cc1)C(=O)Cn1c(CCc2cccc(F)c2F)cc(=O)c2ccc(CCCN3CCCCC3)cc21` [TCMDC-141581], the “% Inhibition” value came out at 119.6%.
Same read-out and setting: the value for `N=C(N=C(NCCCCCCNC(=NC(=N)NCc1ccc(Cl)c(Cl)c1)N1CCCCC1)N1CCCCC1)NCc1ccc(Cl)c(Cl)c1` [TCMDC-131816] was 118.5%.
Same read-out and setting: the value for `COc1ccc2nccc([C@@H](O)CN3CCC(NCc4nc5c(cc4F)SCC(=O)N5)C(F)C3)c2c1` (stereo partly shown) [TCMDC-141681] was -15.96%.
Same read-out and setting: as for `O=c1cc(NCCCNC2CCOc3c(Cl)cc(Cl)cc32)[nH]c2ccccc12` (stereo not shown) [TCMDC-139477], the figure is 33.79%; as for `CN1CCN(c2ccnc3ccc(NC(=O)Nc4c(Cl)cccc4Cl)cc23)CC1` [TCMDC-139352], -27.77%.
In the case of `CC(CN(C)C)C(=O)Nc1cccc(-c2ccc(-c3nc4ccc(C(F)(F)F)cc4[nH]3)cc2)c1` (stereo not shown) [TCMDC-137112], the “% Inhibition” value was -57.5%.
Still for that read-out and setting: as for `COCCNCc1cccc(-c2ccccc2CN(C(=O)c2ccc3c(c2)OCO3)c2ccc(OC)cc2)c1` [TCMDC-140571], the figure is 88.17%; as for `Cc1ccc(Nc2nc3cc(N(C)c4ccnc(Nc5cccc(CS(C)(=O)=O)c5)n4)ccc3o2)cc1` [TCMDC-141956], -42.21%.
Same read-out and setting: as for `FC(F)(F)COc1ccc(CCNCCCCNCCc2ccc(OCC(F)(F)F)c3ccccc23)c2ccccc12` [TCMDC-137282], the figure is 101.8%; as for `N=C(N)c1nc2ccccc2s1` [TCMDC-123945], 9.097%.
